# Source: the supplement of paper PMC11417369
# ± gives the standard deviation of the averaged measurements. The full ranking holds about 25,000 sequences; the median of “ln(normalized median fluorescence intensity)” is about 10, and the highest 2% start at about 12. Only a selection was taken, and the highest values are over-represented in it overall.
# System: PfAP2-G AP2 domain (GST-tagged)
# Test: gcPBM binding intensity (ln(normalized median fluorescence intensity)); higher = stronger DNA binding
# In short: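 Binding intensity values are the highest Masliner-normalised natural-log median intensity among replicate spots of either probe orientation. The binding step lasted 1 h in 1× PBS with 1% milk, 0.2 mg/ml BSA, 0.5% salmon testes DNA and 0.03% Triton X-100, using GST-tagged P. falciparum DNA-binding domains expressed in E. coli on an Agilent 4 × 180k array of primer-extended double-stranded 36-bp intergenic genomic probes plus negative controls. Alexa488 anti-GST antibody and a 488 nm scan detected bound protein.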
row,Sequence,gcPBM binding intensity (ln)
1,TATATATATATATGTACACACATATATACCTTTCAT [CACACA_site2679],11.4 ± 0.81
2,AAAAAAATTAAATGGGGTACAATAAGGGTCAAATAT [XGTACX_site8669],11.6 ± 0.93
3,TATACATTTTTATAAAGTACACAAAAATAAATATAA [XGTACX_site1647],11.5 ± 0.95
4,CCTTTATAAAAAAGTAGTACACAATGAATTTATAAT [XGTACX_site5523],11.8 ± 1
5,TATTGTATCCTTAATGCATGCACCAAATAAAAAAAG [TGCATGCA_site541],10.5 ± 0.54
6,TTTTTATAAAAATGAACACACACATATATATATATA [CACACA_site9160],10.2 ± 0.49
7,TTTTTTTAAAATATGAGTACATAATATTGTAAAAAT [XGTACX_site6536],11.4 ± 0.9
8,TAGTAATATATATTTTGTACATAAAATAATATATAA [XGTACX_site7971],10.9 ± 0.59
9,AAAAATGAGTGACACACACACATATAAATATAAATA [CACACA_site7115],10.1 ± 0.25
10,ATATATATTTTATATTGTACTTATTATTTTTAGGGC [XGTACX_site723],11.4 ± 0.81
11,TTTTTTTTTTTTTTTTGTACTTATAAAAAATTTTTT [XGTACX_site1249],11.1 ± 0.88
12,TTTTCTAAATAAATAGTGCATTTATTATATATACAT [GTGCAC_site9766],9.97 ± 0.13
13,AACAATGTTTTCTTGTGTACACATCATTAAAGAAAA [XGTACX_site4726],11.6 ± 0.88
14,TTTATTTTTAAAGGCACACACATTTTTATTTTTAAA [CACACA_site2021],10.1 ± 0.19
15,ACGGATTAAAAAATGTGTACGCACAAAAAAAAAAAT [XGTACX_site8259],11.7 ± 0.97
16,CATACATACATACATACATGCATACATACATACATA [TGCATGCA_site218],10.5 ± 0.47
17,TAAATTTTTTTTTTTTGTACACAAAAATATAATATT [XGTACX_site8151],11.4 ± 0.98
18,ACATATTTTATTTTTTGTACACATATATTATTTTTT [XGTACX_site6528],11.3 ± 0.66

row,Sequence,gcPBM binding intensity (ln)
1,TATATTTTAAAATTATGTACATATATAGATAAATGT [XGTACX_site1349],11.3 ± 0.52
2,ATAAATAAATAAAAGCGTACATATATATAAAATATA [XGTACX_site8107],11.6 ± 0.88
3,AAAAAATGCGACATGTGTACACATATATATATATAT [XGTACX_site1679],11.8 ± 0.99
4,AAAAACGATTAATGTGTACACACATAGTTATAAACA [CACACA_site8659],11.7 ± 1.2
5,TTATATACATAAAAATGTACTTTTTATAAAATATAT [XGTACX_site8281],11.2 ± 1
6,GAACCGTGCAAATGTTGTACACTTTAAAAATATTCT [XGTACX_site4488],11.6 ± 0.84
7,ATTAAAGTTATAAATTCACACATGTAAATGTATTTA [CACACA_site5279],9.85 ± 0.11
8,ATAAATACTTTTTGGTGTACACTTTTAAATGAAAAA [XGTACX_site3042],11.8 ± 1
9,CATATGTAGGGAACAATATAATATGCTTTGAATATG [GTGCAC_negctrl_site524],10.2 ± 0.14
10,ATTAGGCATATTTTCTGTACACAATAATAAAAAAAA [XGTACX_site3957],11.6 ± 0.91
11,ATATCTTCACTTATATGTACTTACATTTTTTTTTTT [XGTACX_site8696],11.4 ± 0.81
12,CCCCCCCACAGACACACACACATACATACCACATAT [CACACA_site2306],11.8 ± 0.76
13,TTATGCATAAAAGGTGGTACTCCGTATATACATTCT [XGTACX_site4354],11.4 ± 0.65
14,ACATACATACCCCCACGTACGTACCGAAACACCACC [XGTACX_site1982],11.5 ± 0.74
15,TATATTAACAAAATGGTGCAATAATTTCTATATTAT [GTGCAC_site9857],10.1 ± 0.22
16,TCATTCATATGTTACACACACACACGCACATAAAAA [CACACA_site7514],10.5 ± 0.35
17,TGATAACCTCACAAATGTACGTACGGGGCTAGCATT [XGTACX_site4157],11.4 ± 0.78
